Hit rate of the full screen: of about 2,100 compounds, about 300 (14%) were called active. Another 2% or so got no clear call; they are omitted. Not all results are given here. Results with a measured potency or affinity are listed apart. Unmarked numbers belong to inactive results.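 Rule for the calls: active = every replicate test run called active, with the signal falling and half-maximal concentration within twice the top valid dose; inconclusive = the replicate test runs disagree in their calls; inactive = every test run inactive, including effects in the opposite direction.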
test: inhibitors of PGC1a acetylation in cells, dose response, cell-based, cherry-picked samples (AID 720514); conditions: U2OS PGC1a acetylation, AlphaLISA, overnight; series mostly up to 19.5 µM; activity change, negative = inhibition: at the top concentration;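 note: 0% = neutral control wells and -100% = positive control wells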

Row | SMILES | activity change, negative = inhibition
1 | Cc1c(C(=O)NCCSCc2c(F)cccc2Cl)cnn1-c1ccc(Cl)cc1 | 111%
2 | CC1CN(S(=O)(=O)c2ccc(C(=O)NCCCn3ccnc3)cc2)CC(C)O1 (configuration not stated) | 293%
3 | CCN(CC)CC(=O)N1c2ccccc2CCc2ccc(NC(=O)c3cc(OC)c(OC)c(OC)c3)cc21 | 49.2%
4 | O=C(c1cccc([N+](=O)[O-])c1)N1CCc2ccccc21 | 48%
5 | CC(C)(C)c1ccc(NC(=O)N2CCN(c3ccc([N+](=O)[O-])cn3)CC2)cc1 | 138%
6 | C[C@@H]1CCCCO[C@@H](CN(C)Cc2ccc(Cl)c(Cl)c2)[C@H](C)CN([C@@H](C)CO)C(=O)c2cc(NC(=O)CCC(F)(F)F)ccc2O1 | 32.3%
7 | C[C@@H]1CN([C@H](C)CO)C(=O)c2cc(N(C)C)ccc2O[C@@H](C)CCCCO[C@H]1CN(C)C(=O)Cc1ccccc1 | 77.6%
8 | Cc1noc(C)c1S(=O)(=O)Nc1ccc2c(c1)C(=O)N([C@H](C)CO)C[C@H](C)[C@H](CN(C)C(=O)c1ccncc1)OCCCC[C@@H](C)O2 | 23.5%
9 | Cc1ccc(S(=O)(=O)Nc2ccc3c(c2)C(=O)N([C@@H](C)CO)C[C@@H](C)[C@H](CN(C)C(=O)Nc2cccc4ccccc24)OCCCC[C@H](C)O3)cc1 | 58.5%
10 | CNC[C@H]1OCCCC[C@@H](C)Oc2ccc(NS(=O)(=O)c3ccccc3)cc2C(=O)N([C@H](C)CO)C[C@@H]1C | 48.2% [at 21 µM]
11 | C[C@@H]1CCCCO[C@@H](CN(C)CC2CC2)[C@H](C)CN([C@H](C)CO)C(=O)c2cc(NS(=O)(=O)c3ccccc3)ccc2O1 | 39.4%
12 | Cc1noc(C)c1S(=O)(=O)Nc1ccc2c(c1)C(=O)N([C@@H](C)CO)C[C@@H](C)[C@@H](CN(C)Cc1ccc3c(c1)OCO3)OCCCC[C@@H](C)O2 | 52%
13 | O=C(OCc1nc2ccsc2c(=O)[nH]1)c1cccc(S(=O)(=O)N2CCOCC2)c1 | 5.56%
14 | NCC[C@H]1CC[C@@H](NC(=O)C2CCCCC2)[C@@H](CO)O1 | 27.4%
15 | O=C(C[C@H]1CC[C@H]2[C@@H](COC[C@@H](O)CN2C(=O)c2cc(Cl)cc(Cl)c2)O1)N1CCc2ccccc2C1 | 79.8%
16 | CCc1nnc(NC(=O)Cc2ccc(S(=O)(=O)N3CCCCC3)cc2)s1 | 44%
17 | COc1ccc(NC(=O)Cn2ncc(Cl)c(Cl)c2=O)cc1S(=O)(=O)N1CCOCC1 | 67.1% [at 10 µM]
18 | N#Cc1ccccc1COC(=O)c1ccc2c(c1)OCCO2 | 163%
19 | Fc1ccc(-c2nn3c(C4COc5ccccc5O4)nnc3s2)cc1 (configuration not stated) | 135%

Row | SMILES | activity change, negative = inhibition
20 | COc1ccc2c(c1)C(C)=CC(C)(C)N2S(=O)(=O)c1ccc(Br)cc1 | 49.3% [at 10 µM]
21 | OC(COc1ccc(CNCCc2ccc(C(F)(F)F)cc2)cc1)CN1CCCCC1 (configuration not stated) | 33.5%
22 | CC1(C)CC(=O)C2=C(C1)Nc1ccccc1N1C(=O)c3ccccc3C21 (configuration not stated) | 65.3%
23 | O=C(NCc1csc(-c2cccs2)n1)c1cccc(Cl)c1 | 53.2% [at 10 µM]
24 | CN1OC(COC(=O)c2ccccc2)CC1c1ccccc1 (configuration not stated) | 23.1%
25 | CCC(=O)Nc1ccc(C(=O)Cn2ncc(Cl)c(Cl)c2=O)cc1 | 69%
26 | O=S(=O)(c1ccccc1)N(CC(F)(F)F)c1ccc(C(O)(C(F)(F)F)C(F)(F)F)cc1 | 84.8%
27 | COc1ccc(NC(=O)C2(C)Cc3c(-c4cccc(NC(C)=O)c4)ccnc3O2)cc1 (configuration not stated) | 53.5%
28 | CCOC(=O)C1=CC[C@@H](c2ccccc2)N(S(=O)(=O)c2ccc(C)cc2)[C@H]1c1cccc(OC)c1 | 58.4%
29 | Cc1csc(NC(=O)CSc2nsc(SCC(=O)Nc3nc(C)cs3)c2C#N)n1 | 75%
30 | CN1CCN(c2ccc(CNC(=O)c3ccc(-c4ccnn4C)c4ccoc34)cc2)CC1 | 66.9%
31 | COc1cc(CN2CCCC(CO)(Cc3cccc(Cl)c3)C2)cc2c1OCO2 (configuration not stated) | 61.2%
32 | CCOc1ccc(N(C)S(=O)(=O)c2cc(-c3cc(C)no3)ccc2C(C)C)cc1 | 144%
33 | C[C@@H]1CN([C@@H](C)CO)C(=O)c2c(c3ccccc3n2C)-c2ccccc2CO[C@@H]1CN(C)C(=O)Nc1ccc2c(c1)OCO2 | 163% [at 21 µM]
34 | COC(=O)c1cc(S(=O)(=O)N2CCN(c3ccc(C(C)=O)cc3)CC2)c[nH]1 | 112%
35 | CCC(=O)N(CC)c1nc(-c2ccc(OC)cc2)cs1 | 58.5%
36 | CSc1nc(NCc2ccco2)c2ccccc2n1 | 41.5%
37 | Cc1ccc2oc(-c3ccc(NC(=O)c4cccnc4)cc3)nc2c1 | 276%
38 | CC(C)CCNc1nc(N2CCCC2)c2c(c1C#N)CCN(C)C2 | 68.1% [at 10 µM]

Row | SMILES | activity change, negative = inhibition
39 | CC/C(=C(\c1ccc(O)cc1)c1ccc(OCCN(C)C)cc1)c1ccccc1 | 137% [at 10 µM]
40 | COc1ccc(CCC(=O)NCCS(=O)(=O)N2CCN(c3ccccc3)CC2)cc1 | 49.9%
41 | COc1ccccc1CN1CCCC(C(=O)N(C)Cc2ccccc2)C1 (configuration not stated) | 56.3% [at 10 µM]
42 | OC(c1ccccc1)(C1CCCCC1)C(CN1CCOCC1)c1ccccc1 (configuration not stated) | 75.2% [at 10 µM]
43 | CCN1CCN(C(=O)c2ccc3c(=O)n(CCC4=CCCCC4)c(=O)[nH]c3c2)CC1 | 90.2%
44 | O=[N+]([O-])c1ccc(N2CCN(CC3CCCCC3)CC2)cc1 | 41.3%
45 | c1ccc(Cn2nnnc2C(c2cccs2)N2CCCCCC2)cc1 (configuration not stated) | 44.4%
46 | c1ccc(CN2OCC3Cn4c(nc5ccccc54)C32)cc1 (configuration not stated) | 31.5%
47 | COc1ccc(C(c2nnnn2C2CCCC2)N2CCC(C)CC2)c(OC)c1 (configuration not stated) | 74.1%
48 | COc1ccc(-n2nnnc2CNC(=O)c2ccc3ccccc3c2)cc1 | 48.8% [at 10 µM]
49 | CC(C)C(c1nnnn1Cc1ccccc1)N(Cc1ccco1)Cc1cccs1 (configuration not stated) | 141%
50 | c1ccc(C(c2nnnn2Cc2cccs2)N2CCN(C3CCCC3)CC2)cc1 (configuration not stated) | 49.8%
51 | COc1cccc(CN2C[C@@H]3N[C@H](C2)C3c2ccc(-c3ccccc3F)cc2)c1 (some centres not stated) | 46.1%
52 | CCOC(=O)Cn1cnc2scc(-c3ccccc3)c2c1=O | 18%
53 | O=C(Cc1ccccc1)Nc1nc(-c2ccc(F)c(F)c2)cs1 | 75%
54 | COc1cccc(-c2ccc(C3[C@@H]4CN(Cc5ccccn5)C[C@H]3N4)cc2)c1 (some centres not stated) | 59.2%
55 | COc1cccc(CN2C[C@@H]3N[C@H](C2)C3c2ccc(-c3cccc(C#N)c3)cc2)c1 (some centres not stated) | 79.6%
56 | COc1ccccc1CN1C[C@@H]2N[C@H](C1)C2c1ccc(-c2ccccc2OC)cc1 (some centres not stated) | 40.7% [at 21 µM]
57 | Cc1cccc(-c2ccc(C3[C@@H]4CN(C(=O)C5CCCCC5)C[C@H]3N4)cc2)c1 (some centres not stated) | 58.1% [at 10 µM]
